Results as given in PubChem BioAssay (NCATS).
Where “and” joins values, the source holds several entries; their conditions need not be identical. Equal values may be shown once. Records with an inconclusive call do not appear. Entries that show only a call come without a potency. A number with no mark means an inactive call. Calls of active or inactive are those of the source. Calls follow the shape of the dose curve; as a rule, active = well fitted curve in the direction sought with a large enough effect; inconclusive = small, poorly fitted or top-dose-only effect, or another doubt; inactive = no such curve, though single readings can be large; an effect the other way counts as inactive or inconclusive.

What was measured:
[1] = Viability qHTS for spleen associated tyrosine kinase inhibitor (SYKi) naive MV4-11 cells (AID 1963823); also: nearly all actives have a fitted effect of over 40% in size; also: potency is read from the fitted curve at half-maximal effect
In short: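 Compounds were dispensed acoustically onto plates, MV4-11 cells (SYKi-naive) added at 500 per well, and plates incubated 72 hr at 37 C. CellTiter-Glo was added and luminescence measured after 10 min.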

[2] = Viability qHTS for spleen associated tyrosine kinase inhibitor (SYKi) drug resistant MV4-11 cells (AID 1963824); also: nearly all actives have a fitted effect of over 35% in size; also: potency is read from the fitted curve at half-maximal effect
In short: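 SYK inhibitor-resistant MV4-11 AML cells, 500 per well, added to predispensed compounds and incubated 72 hr at 37 C, 5% CO2. Viability measured by CellTiter-Glo luminescence after 10 min at room temperature.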

[3] = Quantitative highthroughput screen to assess conditional lethalithy of NOMO1 cells grown in RPMI1640 with untreated serum (RPMI+s) (AID 1963876); also: nearly all actives have a fitted effect of over 35% in size
In short: (§1)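 Each medium arm—HPLM with 10% dialyzed FBS, or RPMI1640 with 5 mM glucose and 10% untreated or dialyzed FBS—was screened against an 11-point, 3-fold compound titration for 48 h at 37 °C, with CellTiter-Glo luminescence as endpoint.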

[4] = Quantitative highthroughput screen to assess conditional lethalithy of NOMO1 cells grown in RPMI1640 with dialyzed fetal bovine serum (RPMI+ds) (AID 1963877); also: nearly all actives have a fitted effect of over 30% in size; also: potency is read from the fitted curve at half-maximal effect; as to Viability: series mostly up to about 46 µM
In short: as §1

[5] = Quantitative highthroughput screen to assess conditional lethalithy of P12 Ichikawa cells grown in RPMI1640 with dialyzed fetal bovine serum (RPMI+ds) (AID 1963880); conditions: Potency: P12-Ichikawa viability; also: nearly all actives have a fitted effect of over 35% in size; also: potency is read from the fitted curve at half-maximal effect
In short: as §1

[6] = Quantitative highthroughput screen to assess conditional lethalithy of P12 Ichikawa cells grown in RPMI1640 with untreated serum (RPMI+s) (AID 1963881); conditions: Potency: viability; also: nearly all actives have a fitted effect of over 35% in size; also: potency is read from the fitted curve at half-maximal effect; as to Viability: series mostly up to about 46 µM
In short: as §1

[7] = Quantitative highthroughput screen to assess conditional lethalithy of SEM cells grown in RPMI1640 with dialyzed fetal bovine serum (RPMI+ds) (AID 1963884); also: nearly all actives have a fitted effect of over 35% in size; also: potency is read from the fitted curve at half-maximal effect; as to Viability: series mostly up to about 46 µM
In short: as §1

[8] = Cellular viability qHTS for adrenocortical cancer (ACC) cell line SW-13 (AID 1963989); conditions: SW-13 ACC cells viability, CellTiter-Glo, 48 h; activity (max response): stronger effect = lower value; also: nearly all actives have a fitted effect of over 65% in size; also: potency is read from the fitted curve at half-maximal effect;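 as to activity (max response): cells grown in serum-free medium with ITS supplement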
In short: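 48 h treatment, SW-13 in ITS/DMEM serum-free; doses up to 46 uM; readout CellTiter-Glo luminescence; curve fit four-parameter logistic.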

[9] = Cellular viability qHTS for adrenocortical cancer (ACC) cell line NCI-H295R (AID 1963990); also: nearly all actives have a fitted effect of over 60% in size; also: potency is read from the fitted curve at half-maximal effect
In short: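 Compound titrations (up to 46 uM final) are applied to NCI-H295R cultures for 48 h at 37C. Viable cell number is estimated by CellTiter-Glo signal, normalised to DMSO and doxorubicin controls.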

[10] = Quantitative highthroughput screen to assess conditional lethalithy of NOMO1 cells grown in Human Plasma-Like Medium with dialyzed fetal bovine serum (HPLM+ds) (AID 1963878); also: nearly all actives have a fitted effect of over 35% in size; also: potency is read from the fitted curve at half-maximal effect
In short: as §1

[11] = Quantitative highthroughput screen to assess conditional lethalithy of P12 Ichikawa cells grown in Human Plasma-Like Medium with dialyzed fetal bovine serum (HPLM+ds) (AID 1963879); conditions: Potency: viability; also: nearly all actives have a fitted effect of over 35% in size; also: potency is read from the fitted curve at half-maximal effect; as to Viability: series mostly up to about 46 µM
In short: as §1

[12] = Quantitative highthroughput screen to assess conditional lethalithy of SEM cells grown in Human Plasma-Like Medium with dialyzed fetal bovine serum (HPLM+ds) (AID 1963882); also: nearly all actives have a fitted effect of over 35% in size; also: potency is read from the fitted curve at half-maximal effect; as to Viability: series mostly up to about 46 µM
In short: as §1

[13] = Quantitative highthroughput screen to assess conditional lethalithy of SEM cells grown in RPMI1640 with unreated serum (RPMI+s) (AID 1963883); also: nearly all actives have a fitted effect of over 35% in size; also: potency is read from the fitted curve at half-maximal effect
In short: as §1

CN(C)CCc1ccc(O)cc1
Potency [1]: inactive | Potency [2]: inactive | Potency [3]: inactive | Potency [4]: inactive | Potency [5]: inactive | Potency [6]: inactive | Potency [7]: inactive | activity (max response) [8]: -2.47% | Potency [9]: inactive

COc1cc(OC)c(OC)cc1C=O
Potency [1]: inactive | Potency [2]: inactive | Potency [3]: inactive | Potency [10]: inactive | Potency [11]: inactive | activity (max response) [8]: 8.71%

COC[C@H]1OC(=O)c2coc3c2[C@@]1(C)C1=C(C3=O)[C@@H]2CC[C@H](O)[C@@]2(C)C[C@@H]1OC(C)=O
Potency [1]: 11.6 µM (active) | Potency [2]: 14.6 µM (active) | Potency [3]: inactive | Potency [4]: inactive

COCC(C(=O)OC1CC2CCC(C1)N2C)c1ccccc1 (configuration not stated)
Potency [1]: inactive | Potency [2]: inactive

C=C(C)[C@@H]1CCC(C)=C[C@H]1c1c(O)cc(CCCCC)cc1O
Potency [1]: 20.9 µM (active) | Potency [2]: 16.6 µM (active) | Potency [8]: 31.6 µM (active)

CN1C(=O)CCS(=O)(=O)C1c1ccc(Cl)cc1 (configuration not stated)
Potency [1]: inactive | Potency [2]: inactive | Potency [12]: inactive | Potency [7]: inactive | activity (max response) [8]: 1.09% and -1.33% | Potency [9]: inactive

CC1(N2CCC(n3c([C@@H]4CCCNC4)nc4ccccc43)CC2)CCCCCCC1
Potency [1]: 6.51 µM (active) | Potency [2]: 9.2 µM (active) and 7.42 µM (active) | Potency [4]: 16.6 µM (active) | Potency [10]: 13.2 µM (active) | Potency [5]: 13.2 µM (active) | Potency [13]: inactive | Potency [8]: 28.2 µM (active) | Potency [9]: 17.8 µM (active)

COc1cc(C)[nH]c(=O)c1CNC(=O)c1c(C)n([C@H](C)C2CCOCC2)c2ccccc12
Potency [1]: inactive | Potency [2]: inactive | activity (max response) [8]: 8.24%

C[C@]12CC[C@@H]3c4ccc(OC(=O)N(CCCl)CCCl)cc4CC[C@H]3[C@@H]1CC[C@@H]2OP(=O)(O)O
Potency [1]: inactive | Potency [2]: inactive | Potency [10]: 18.7 µM (active) | Potency [5]: inactive | Potency [6]: inactive | activity (max response) [8]: -13.4%

N=c1c2c(-c3ccccc3)c(-c3ccccc3)n(Cc3ccccc3)c2ncn1C1CCC(O)CC1 (configuration not stated)
Potency [1]: 0.525 µM (active) | Potency [2]: 0.372 µM (active) | Potency [5]: 16.6 µM (active) | Potency [9]: 8.91 µM (active)

N[C@@H](Cc1ccc(N(CCCl)CCCl)cc1)C(=O)O
Potency [1]: 10.6 µM (active) and 833 nM (active) | Potency [2]: 7.5 µM (active) and 742 nM (active) | Potency [10]: 7.43 µM (active) | Potency [11]: 10.5 µM (active) | Potency [5]: 5.9 µM (active) | Potency [6]: 4.69 µM (active) | activity (max response) [8]: -19.4% | Potency [9]: 28.2 µM (active)

O=c1cccc2n1CC1CNC[C@H]2C1
Potency [1]: inactive | Potency [2]: inactive | Potency [7]: inactive | activity (max response) [8]: -2.44% | Potency [9]: inactive

CC[C@@H](C(N)=O)N1CCCC1=O
Potency [1]: inactive | Potency [2]: inactive | Potency [4]: inactive | Potency [6]: inactive | activity (max response) [8]: -2.57% | Potency [9]: inactive

O=[N+]([O-])/N=C1\NCCN1Cc1ccc(Cl)nc1
Potency [1]: inactive | Potency [2]: inactive | activity (max response) [8]: -5.88%

COc1ccc(C(=O)c2c(C)n(CCN3CCOCC3)c3cc(I)ccc23)cc1
Potency [1]: 13.2 µM (active) | Potency [2]: 10.5 µM (active) | Potency [11]: 4.18 µM (active) | Potency [5]: 8.33 µM (active) | Potency [12]: 20.9 µM (active) | Potency [8]: 31.6 µM (active) | Potency [9]: 20 µM (active)

COC(=O)[C@@H](N)CCCN=C(N)N[N+](=O)[O-]
Potency [1]: inactive | Potency [2]: inactive | Potency [4]: inactive | Potency [5]: inactive | Potency [12]: inactive | activity (max response) [8]: 6.1% | Potency [9]: inactive

O=c1[nH]c2ccccc2n1C1CCN(Cc2ccc(-c3[nH]c4cc5ncnc5cc4nc3-c3ccccc3)cc2)CC1
Potency [1]: 14.8 µM (active) | Potency [2]: 1.84 µM (active) | Potency [4]: inactive | Potency [11]: inactive | Potency [5]: inactive | Potency [6]: inactive | Potency [12]: inactive | Potency [9]: 22.4 µM (active)

Cc1ncc(CNC(=O)N(CCCl)N=O)c(N)n1
Potency [1]: inactive | Potency [2]: inactive | activity (max response) [8]: 2.91%

CN1CCN(c2ccc([N+](=O)[O-])c3no[n+]([O-])c23)CC1
Potency [1]: 8.33 µM (active) | Potency [2]: 8.33 µM (active) | Potency [4]: inactive | Potency [11]: inactive | Potency [5]: inactive | activity (max response) [8]: 1.98%

Fc1ccc(C(OCCN2CCN(CCCc3ccccc3)CC2)c2ccc(F)cc2)cc1
Potency [1]: 5.96 µM (active) and 6.61 µM (active) | Potency [2]: 6.68 µM (active) and 6.61 µM (active) | Potency [4]: 20.9 µM (active) | Potency [10]: 20.9 µM (active) | Potency [8]: 5.8 µM (active) and 14.1 µM (active) | Potency [9]: 4.61 µM (active) and 11.2 µM (active)

COc1cc(N)c(Cl)cc1C(=O)NC1CN2CCC1CC2 (configuration not stated)
Potency [1]: inactive | Potency [2]: inactive | activity (max response) [8]: -1.3%

CNCC(O)c1ccc(O)cc1 (configuration not stated)
Potency [1]: inactive | Potency [2]: inactive | Potency [4]: inactive | Potency [10]: inactive | Potency [13]: inactive | activity (max response) [8]: -3.15% and -7.74% | Potency [9]: inactive

O=P1(NCCCl)OCCCN1CCCl (configuration not stated)
Potency [1]: inactive | Potency [2]: inactive | Potency [6]: inactive | Potency [13]: 14.8 µM (active) | Potency [7]: 20.9 µM (active) | activity (max response) [8]: 17.4% and 1.23% | Potency [9]: inactive
